# Bioassay records as filed in PubChem BioAssay.
# The list is not random: actives were taken first. Their share in the collection is about 6.5%.
# FMDV inh = antivirals against foot and mouth disease virus; FMDV antiviral cell-based qHTS; Potency, µM (doses to about 57.9 µM), for the others: top-dose activity change, negative = inhibition, actives largely listed as inhibitors; 410,000 compounds, 1.2% hits; calls by dose curve; tested in HEK293T cells; also: read-out not given here; potency is read from the fitted curve at half-maximal effect; nearly all actives have a fitted effect of over 45% in size
# HCMV antiviral = inhibitors of human cytomegalovirus | HFF cells, HCMV-luciferase reporter, 72 h; stronger effect = lower value | activity change, negative = inhibition, % at 57.5 µM | 410,000 compounds, 4.5% hits; in the data active = activity change below about -60%; inconclusive = no clear call, values can overlap the other calls; inactive = above about -39%
#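 Cell-based, HFFs, 1000 cells/well, 16 h 37C; cpds in DMSO + HCMV-luc, MOI 1 PFU/cell; 72 h 37C; OneGlo luminescence after 5 min RT; norm. to buffer vs Salinomycin 10uM.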
# Lassa entry inh = inhibitors of Lassa virus binding or cell entry. 300,000 compounds, 1.2% hits. Potency, µM (series often up to 37.9 µM), for the others: top-dose activity change, negative = inhibition, most hits filed as inhibitors. AID 540256. Lassa virus pseudotype entry inhibition, cell reporter; calls by dose curve; tested in HEK293 cells; also: potency is read from the fitted curve at half-maximal effect; nearly all actives have a fitted effect of over 50% in size
# VACV mCherry inh = inhibitors of vaccinia virus infection (mCherry reporter signal); 310,000 compounds, 0.63% hits; Vaccinia virus mCherry reporter infection, fluorescence; AID 720579; Potency, µM (doses to about 36.5 µM), for inactives: at the top dose activity change, negative = inhibition, hits mostly inhibitors; calls by dose curve; tested in A549 cells; also: potency is read from the fitted curve at half-maximal effect; nearly all actives have a fitted effect of over 35% in size
# Marburg entry inh = Marburg virus entry inhibition. 300,000 compounds, 1.8% hits. Potency, µM (doses to about 37.8 µM), for inactives: top-dose activity change, negative = inhibition, hits mostly inhibitors. Marburg virus pseudotyped entry inhibition, cell reporter; calls by dose curve; tested in HEK293 cells; also: potency is read from the fitted curve at half-maximal effect
# Vaccinia Venus = inhibitors of vaccinia virus (Venus reporter); Vaccinia virus Venus reporter expression, fluorescence; Potency, µM (doses to about 36.5 µM), without a hit: at the top dose activity change, negative = inhibition, usual class: inhibitors; 330,000 compounds, 0.46% hits; AID 720580; calls by dose curve; tested in A549 cells; also: potency is read from the fitted curve at half-maximal effect; nearly all actives have a fitted effect of over 30% in size
# Active calls of the source: *; i = inactive; ? = inconclusive; . = no result given; ! = repeats disagree; [ ] = dose if it differs, or a comment. % is scaled to controls: 0 for no effect and ±100 for the full control effect.
SMILES,FMDV inh,HCMV antiviral,Lassa entry inh,VACV mCherry inh,Marburg entry inh,Vaccinia Venus
N=c1sccn1CC(=O)Nc1ccccc1Sc1ccccc1,-27.8%,-62.1*,?,-11.4%,?,-15.6%
O=C(NC1CCCc2ccccc21)c1cccc(Br)c1 (centres undefined),40.3%,-78.2*,-4.8%,-26.6%,1.8%,-26.3%
COC(=O)c1sc2nc3c(c(-c4cccs4)c2c1N)CCCC3,-20.7%,?,7.8%,-6.7%,22.8%,-16.2%
CN(C)c1ncnc2ccc(-c3ccc4c(c3)OCO4)cc12,-14.1%,.,.,.,.,.
CCc1ccc(C2c3c(n[nH]c3C)C(=O)N2c2ccc(C)cc2)cc1 (centres undefined),25.2%,32.3,-16.7%[46.1 µM],-14.2%,-1.6%[46.1 µM],-4.3%
CC(=O)c1cc(-c2ccc(F)cc2)n(CCC(=O)Nc2nc3ccc(C)cc3s2)c1C,-28.6%,0.0,?,-25.7%,.,-23.9%
O=C(Nc1nccs1)c1ccc2ccccc2n1,21.2%,106.5,8.91µM*,-5.2%,?,15.1%
COc1cc([C@@H]2c3cc4c(cc3[C@@H](O)[C@H]3COC(=O)[C@H]23)OCO4)cc(OC)c1O,.,.,.,11.2µM*,.,?
Cc1nc(CN(C)C(=O)c2cc(COc3ccc4ncccc4c3)on2)cs1,?,-64.6*,?,-8.6%,?,-18.2%
CC(=O)N1CCCc2cc(S(=O)(=O)N3CCC(C(=O)Nc4cccc(Cl)c4C)CC3)ccc21,0.0%,-13.1,2.9%[46.1 µM],9.4%,.,-2.2%
O=C(OCc1cnc(Cl)s1)c1ccccc1Cl,4.5%,75.3,8.6%,.,4.9%,-5.0%
Cc1cc(-c2ccc(C)c(S(=O)(=O)NCc3cccc(Br)c3)c2)on1,15.1%,-63.2*!,-18.4%[46.1 µM],i,.,-5.7%
CCn1c(C(=O)N2CCC(C(=O)NCc3ccc4c(c3)OCO4)CC2)cc2sccc21,31.6µM*,5.5,-22.9%,11.3%,1.7%,-11.8%
CCOC(=O)C1CCN(S(=O)(=O)c2cccc3nonc23)CC1,4.2%,2.8,0.7%,-7.7%,-5.1%[46.1 µM],-3.1%
O=C(Cc1ccccc1)N(Cc1cccnc1)c1nc2c(F)cc(F)cc2s1,-3.4%,0.0,12.6µM*,-15.6%,.,-8.0%
CCCCCCCc1cc2ccc(F)cc2c2c(C(=O)OC)c(C(=O)OC)c(C(=O)OC)n12,.,.,.,.,-18.8%[14.2 µM],.
Clc1ccccc1C(c1ccccc1)(c1ccccc1)n1ccnc1,?,-69.7*,6.51µM*,-23.7%,15.8µM*,-15.5%
Cn1c(C(=O)NCc2ccccc2)cc2oc3ccccc3c21,41.2%,-89.0*,?,5.01µM*,2.59µM*,-7.1%
C/C(=N\NC(=O)c1ccccc1)c1ccc(NC(=O)C(F)(F)F)cc1,.,.,.,.,0.3%[46.1 µM],.
CC(=O)N1CCc2c(sc3c2c(=O)n(CCc2ccccc2)c(=O)n3Cc2ccc(F)cc2)C1,?,-60.6*,.,-11.9%,?,-1.2%
Cc1ccc(NC(=O)C(c2ccccc2)C2CCCC2)cc1 (centres undefined),-27.4%,-20.0,1.7%,.,-29.2%,.
CC(NC(=O)COc1ccccc1-c1ccccc1)c1ccccc1 (centres undefined),?,-69.1*,17.8µM*,i,?,-5.7%
CN(C)c1ccc(/C=C/c2cccc3ccccc23)cc1,.,.,.,-11.1%,.,6.7%
CN(C(=O)COc1ccccc1C(=O)Nc1ccccc1)c1ccccc1,.,.,.,0.5%,.,-14.1%
CC1CCCN(CCCNC(=O)c2ccc3c(c2)N(Cc2cccc(Cl)c2)C(=O)c2ccccc2S3=O)C1 (centres undefined),-1.4%,-81.3*,.,-13.5%,.,?
SMILES,FMDV inh,HCMV antiviral,Lassa entry inh,VACV mCherry inh,Marburg entry inh,Vaccinia Venus
Cc1cc(NC(=O)Nc2ccc(N(C)C)cc2)c2cc(F)cc(F)c2n1,-11.0%,.,.,.,.,.
CCOc1cccc(C(=O)Nc2cccc(-c3nnc(-c4ccc(C)cc4)o3)c2)c1,-25.1%,-70.4*,0.1%,-12.1%,?,-6.4%
COc1ccc(-c2nc3ccc(NS(=O)(=O)c4ccc(C)cc4)cc3o2)cc1,6.3%,-13.4,-9.3%[46.1 µM],1.1%,-26.8%[46.1 µM],-8.7%
O=c1c(Cl)cc(Cl)nn1-c1ccccc1,35.5µM*,-66.4*,?,-4.7%,16.4µM*,-9.5%
O=c1c2cccnc2[nH]c(=S)n1CCCN1CCN(c2ccccc2F)CC1,0.0%,-30.4,?,i,-27.9%,-8.6%
Cc1ccc([C@H]2C[C@@H](O)[C@H](n3cc(COC(=O)c4ccccc4)nn3)CN2CC2CCCCC2)cc1,-4.3%,-89.0*,1.3%[46.1 µM],i,.,-20.4%
CCCOC(=O)CSc1nnc(-c2ccccc2)o1,-2.4%,15.7,2.9%[46.1 µM],4.7%,.,14.0%
Cc1cccc(N2CCN(C(=O)c3c(C)oc4nc(C)nc(N5CCCC5)c34)CC2C)c1 (centres undefined),-12.7%,-30.8,-7.0%[46.1 µM],i,.,-12.8%
Cc1ncc2c(c1CNC(=O)c1cncs1)CCN(C(=O)c1cc(F)c(F)cc1F)C2,-4.3%,.,.,i,.,-24.6%
Cc1ccc(OCc2cc(C(=O)N(C)CCc3ccccn3)no2)cc1C,6.3%,-3.8,.,.,.,.
CC1=C(C(=O)OCc2ccccc2)N2C(=O)[C@@H](NC(=O)OCc3ccccc3)[C@H]2SC1,.,.,.,i,.,-13.4%
CC(C)n1c(O)c(/C=C2\C=NN=C2c2ccccc2)sc1=S,?,?,?,-10.9%,11.2µM*,-23.5%
COc1ccc(CNC(=O)CCNC(=O)c2ccc(C(C)(C)C)cc2)cc1OC,-15.2%,?,8.4%,i,-0.7%,-10.7%
Oc1ccc(Cc2ccccc2)c2cccnc12,-9.3%,-100.5*,-29.5%[46.1 µM],?,?,?
COc1cccc(-c2onc3ccc(C(C)=O)cc23)c1,16.4%,-70.0*,.,.,.,.
Cc1ccc2nc(Nc3ccc(C)c(F)c3)c3nncn3c2c1,-4.9%,-7.4,?,-30.0%,6.9%[46.1 µM],-23.1%
COc1ccccc1-c1ccc(C(=O)N2CCC(N3CCc4ccccc4C3)CC2)c(N(C)CC2COCCO2)n1 (centres undefined),1.5%,.,.,-0.8%,.,11.8%
CCCN(CCC)CCCNC(=O)c1cn(CC)c2ccc(S(=O)(=O)N(C)C3CCCCC3)cc2c1=O,7.8%,-81.5*!,-1.9%[46.1 µM],-19.1%,5.6%[46.1 µM],-16.2%
CC1CCc2[nH]c3ccc(C(=O)N(C)CC(=O)Nc4ccccc4Br)cc3c2C1 (centres undefined),?,-15.5,?,?,?,-26.4%
O=C(O)/C=C/c1ccc2ccccc2c1,.,.,.,-15.4%,.,-6.4%
COc1ccc2oc3cc(C)[n+]([O-])c(-c4ccc(C)cc4)c3c2c1,25.1µM*,-92.9*,?,-10.6%,?,-20.6%
CC1CCN(Cc2c(C(=O)N/N=C/c3ccccc3O)nnn2-c2nonc2N)CC1,9.6%,-95.3*,?,2µM*,3.16µM*,?
Cn1nc(-c2ccc(OCC(=O)Nc3ccccc3)cc2)c2ccccc2c1=O,?,70.1,?,?,0.2%[46.1 µM],-23.7%
NC(=S)N/N=C/c1ccc2c(c1)OCCO2,46.3%,69.9,?,11.2µM*,-9.5%[46.1 µM],10µM*
CSc1ccc(CN2CCC(n3nccc3NC(=O)CCCc3ccccc3)CC2)cc1,-15.4%,-68.3*,?,-23.4%,?,-25.1%
COc1ccc(OCC(O)CNC2CCCC2)cc1 (centres undefined),-14.1%,48.8,-0.3%[46.1 µM],-21.9%,0.8%[46.1 µM],-5.7%
